{"source": "PubChem BioAssay (NCATS)", "note": "The other results are listed elsewhere or left out. Results filed as inconclusive are left out. Active and inactive are the calls of the source. Calls follow the shape of the dose curve; as a rule, active = well fitted inhibition curve with a large enough effect; inconclusive = small, poorly fitted or top-dose-only effect; inactive = flat fitted curve, though single readings scatter. % is scaled to controls: 0 for no effect and ±100 for the full control effect.", "data": [{"target": "Fructose-bisphosphate aldolase A (Oryctolagus cuniculus) (UniProt P00883)", "sequence (P00883 whole entry, looked up)": "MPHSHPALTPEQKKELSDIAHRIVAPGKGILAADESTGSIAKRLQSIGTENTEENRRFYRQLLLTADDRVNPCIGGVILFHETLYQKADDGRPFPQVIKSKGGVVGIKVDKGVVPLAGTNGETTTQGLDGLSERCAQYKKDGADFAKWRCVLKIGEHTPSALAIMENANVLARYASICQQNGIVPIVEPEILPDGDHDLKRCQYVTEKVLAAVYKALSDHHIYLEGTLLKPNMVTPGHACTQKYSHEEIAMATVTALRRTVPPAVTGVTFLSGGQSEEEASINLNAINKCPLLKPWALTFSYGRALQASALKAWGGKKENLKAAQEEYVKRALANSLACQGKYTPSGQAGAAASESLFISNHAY", "assay": "qHTS Assay for Inhibitors of Fructose-1,6-bisphosphate Aldolase from Giardia Lamblia: Rabbit FBPA Selectivity (AID 2794); also: nearly all actives have a fitted effect of over 60% in size", "settings": "Rabbit muscle FBPA enzyme inhibition, selectivity counter-screen; series mostly up to 57.5 µM; activity, negative = inhibition: at the top concentration", "excerpt": "NIH Chemical Genomics Center [NCGC]\nNIH Molecular Libraries Probe Production centers Network [MLPCN]\nAssay Provider: Osnat Herzberg, University of Maryland\nThe objective of this project is to obtain compounds that inhibit Giardia lamblia growth. G. lamblia is a human pathogen which afflicts impoverished nations; it is the most common cause of outbreaks of diarrhea in the United States. During the course of our study of potential drug targets in Giardia, we have identified the Class II (Zn2+ functions in electrophilic catalysis) fructose-1,6-bisphosphate aldolase (FBPA) as an excellent candidate for drug targeting. FBPA is a key glycolytic pathway enzyme, essential for G. lamblia survival. The human FBPA belongs to the Class I aldolases, which have a different substrate binding site structure and a radically different catalytic mechanism (employing a lysine-Schiff base intermediate). Therefore, affinity-based or mechanism-based inhibitors of the Giardia FBPA are expected not to interfere with the catalytic function of the human FBPA.\nA glyceraldehyde-3-phosphate dehydrogenase/triose phosphate isomerase/NAD/arsenate coupled assay was adapted to the 1536-well HTP format for use in the primary screen. This was done by coupling it to a diaphorase/resazurin/resorufin reaction that can be monitored by fluorescence (excitation, 544 nm; emission, 590 nm). Compounds identified in this screen will be further evaluated by coupling the glycerol-3-phosphate/triose phosphate isomerase/NADH assay to a phenazine methosulfate/tetranitroblue tetrazolium color reaction. False positives due to the dehydrogenases and diaphorase inhibition will be eliminated, and selectivity assay will triage inhibitors of mammalian triose phosphate isomerase and the Class I FBPA. G. lamblia FBPA inhibitors identified by the in vitro analyses will be examined for growth inhibition of Giardia trophozoites, and for cytotoxicity in human cells.\nThis assay addresses whether hits in the primary screen are selective for […] FBPA, by using rabbit FBPA enzyme in the protocol.\nStep,Parameter,Value,Description\n1,Coupling enzyme reagent,2 uL,glyceraldehyde-3-phosphate\n2,Compound,23 nL,3.68 nM-57.5 uM final concentration\n3,Time,10 min,RT Incubation\n4,Substrate/detection Reagent,2 uL,Substrate + enzyme coupling system + AmpLite Red kit\n5,Time,20 min,RT Incubation\n6,Detector,525 nm/598 nm (Fluorescence),ViewLux Fluorescence Read (Read 1)\n1,Medium-binding black solid-bottom Kalypsys plates. FRD or Kalypsys dispenser.\n2,Compound Library (10 mM ,1:5 dilution). Pin-transferred for a [final] range of 3.68 nM-57.5 uM.\n4,FRD or Kalypsys dispenser, 2 uL of reaction mixture. Bottle kept at 4C and covered in foil to protect from light.\n6,ViewLux Protocol 1194; Excitation filter wheel A (525/20 Pol; BODIPY TMR FP), Emission filter wheel B (598/25 S; BODIPY TMR FP S).\nKeywords: Fructose-bisphosphate aldolase, FBPA , Giardia lamblia , Giardia, HTS, Inhibitors", "values": [{"smiles": "O=C(NC(=S)Nc1ncccn1)c1ccccc1Br", "activity, negative = inhibition": "9.29% (inactive)"}, {"smiles": "CCN(CC(=O)NC(=O)NCc1ccccc1)Cc1nc2ccccc2c(=O)[nH]1", "activity, negative = inhibition": "-5.83% (inactive)"}, {"smiles": "Cc1ccc(S(=O)(=O)NNC(=S)NC(C)(C)C)cc1", "activity, negative = inhibition": "2.83% (inactive)"}, {"smiles": "CC(C)(c1ccccc1)c1ccc(OCCN2CCCC2)cc1", "activity, negative = inhibition": "-0.381% (inactive)"}, {"smiles": "CCc1ccc2c(c1)C1(NN=C(c3ccccc3)S1)C(=O)N2", "note": "(stereo not given)", "activity, negative = inhibition": "1.08% (inactive)"}, {"smiles": "Cc1nnc(SCC2=C(C(=O)O)N3C(=O)C(NC(=O)Cn4nc(C)c(Cl)c4C)C3SC2)s1", "note": "(stereo not given)", "activity, negative = inhibition": "3.51% (inactive)"}, {"smiles": "CC(=O)NC1CCN(CC(=O)Nc2nccs2)CC1", "activity, negative = inhibition": "6.87% (inactive)"}, {"smiles": "Clc1cccc(CN2COc3c(cc(Cl)c4cccnc34)C2)c1", "activity, negative = inhibition": "-19.4% (inactive)"}, {"smiles": "C/C(=N\\NC(N)=S)c1cccnc1", "activity, negative = inhibition": "6.15% (inactive)"}, {"smiles": "O=S(=O)(c1ccc(NC(=S)NN=C(C2CC2)C2CC2)cc1)N1CCOCC1", "activity, negative = inhibition": "13% (inactive)"}, {"smiles": "C=C(C)CNC(=S)N/N=C/c1ccccc1OCC(=O)O", "activity, negative = inhibition": "17% (inactive)"}, {"smiles": "O=C1CCCN1CCCNC(=S)Nc1ccc(F)c(Cl)c1", "activity, negative = inhibition": "9.97% (inactive)"}, {"smiles": "C=CCc1cc(C)ccc1OCCCn1ccnc1", "activity, negative = inhibition": "12.7% (inactive)"}, {"smiles": "CN1C(=O)/C(=C\\c2ccc(-c3ccccc3)o2)SC1=S", "activity, negative = inhibition": "-8.42% (inactive)"}, {"smiles": "O=c1nc(N/N=C/c2ccco2)cn[nH]1", "activity, negative = inhibition": "9.26% (inactive)"}, {"smiles": "O=C(Nc1nnc(-c2ccco2)o1)c1ccc(S(=O)(=O)N2CCOCC2)cc1", "activity, negative = inhibition": "2.95% (inactive)"}, {"smiles": "Cn1nnc(NC(=S)NC(=O)c2ccccc2)n1", "activity, negative = inhibition": "2.93% (inactive)"}, {"smiles": "CCN(CC(=O)Nc1ccc(S(=O)(=O)N2CCCC2)cc1)CC(=O)Nc1cccc(OC)c1", "activity, negative = inhibition": "18% (inactive)"}, {"smiles": "O=[N+]([O-])c1ccc2nc(-c3ccccn3)[nH]c2c1", "activity, negative = inhibition": "-22.3% (inactive)"}, {"smiles": "O=[N+]([O-])c1cc([N+](=O)[O-])c2cccnc2c1O", "activity, negative = inhibition": "-17.4% (inactive)"}, {"smiles": "O=C(O)Cn1c(Cc2ccccc2)nc2ccccc21", "activity, negative = inhibition": "3.92% (inactive)"}, {"smiles": "COc1ccc(N=Nc2c(-c3ccc(OC)cc3)[nH]oc2=O)cc1", "activity, negative = inhibition": "3.66% (inactive)"}, {"smiles": "O=C(CN1CCN(Cc2ccccc2)CC1)Nc1ccc(F)c(F)c1", "activity, negative = inhibition": "-1.24% (inactive)"}, {"smiles": "COCCN(C(=S)Nc1ccccc1OC)C1CCN(C(C)C)CC1", "activity, negative = inhibition": "5.23% (inactive)"}, {"smiles": "Cc1nnc(N/N=C/c2ccccn2)[nH]c1=O", "activity, negative = inhibition": "-5.96% (inactive)"}, {"smiles": "COc1ccc(CN2CCN(Cc3ccc(OC)c(OC)c3OC)CC2)cc1", "activity, negative = inhibition": "-2.94% (inactive)"}, {"smiles": "O=C(CSc1cccc[n+]1[O-])c1ccc(-c2ccccc2)cc1", "activity, negative = inhibition": "3.7% (inactive)"}, {"smiles": "C=CCNC(=S)/N=c1/ccccn1Cc1ccccc1", "activity, negative = inhibition": "20.1% (inactive)"}, {"smiles": "Cc1cccc(C)c1OCCN1CCOCC1", "activity, negative = inhibition": "-5.8% (inactive)"}, {"smiles": "Cc1cc(C)n(-c2ccc(Cl)c(C(=O)O)n2)n1", "activity, negative = inhibition": "-10% (inactive)"}, {"smiles": "CNC(=S)N/N=C/c1ccc(N2CCOCC2)s1", "activity, negative = inhibition": "-4.67% (inactive)"}, {"smiles": "CCS(=O)(=O)c1cc([N+](=O)[O-])c(Sc2ccccc2N)s1", "activity, negative = inhibition": "-3.31% (inactive)"}, {"smiles": "Oc1ccc2ccccc2c1N=Nc1nccs1", "activity, negative = inhibition": "-13.3% (inactive)"}, {"smiles": "CSc1n[nH]c(=S)n1N", "activity, negative = inhibition": "-2.76% (inactive)"}, {"smiles": "Cc1csc(NC(=O)CN2CCCCCC2)n1", "activity, negative = inhibition": "6.56% (inactive)"}, {"smiles": "Cc1cc(C)nc(N/N=C/c2ccc([N+](=O)[O-])o2)n1", "activity, negative = inhibition": "-8.84% (inactive)"}, {"smiles": "CC1CCCN(S(=O)(=O)c2ccc(C(=O)Nc3nnc(-c4ccncc4)o3)cc2)C1", "note": "(stereo not given)", "activity, negative = inhibition": "19.6% (inactive)"}, {"smiles": "COC(=O)CC1=NN(c2nc(C)cc(C)n2)C(=O)C1", "activity, negative = inhibition": "-3.84% (inactive)"}, {"smiles": "Cc1cccc(-c2nnc(SCC(=O)O)n2Cc2ccccc2)c1", "activity, negative = inhibition": "1.86% (inactive)"}, {"smiles": "Oc1[nH]c2ccc(Br)cc2c1N=Nc1nn[nH]n1", "activity, negative = inhibition": "-4.8% (inactive)"}]}]}
